Screening data (PubChem BioAssay)
Rows were chosen to be rich in hits. Some 2.1% of all compounds tested hit in one or more screens of this group.
Mito fusion yeast – mitochondrial division inhibition or fusion activation | S. cerevisiae fusion-defective mutant growth rescue, CellTiterGlo 48 h | Potency, µM (doses to about 46.1 µM), without a hit: at the top dose growth rescue (activation), most hits filed as activators | hit rate 0.23% among 320,000 | AID 485298; note: % of control where 0% means no effect; nearly all actives have a fitted effect of over 45% in size
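Temperature-sensitive fusion-defective S. cerevisiae (e.g. fzo1-1, mgm1-5) were grown with compound in YPEG medium (3% ethanol, 3% glycerol) for 48 hours at 37C. Growth rescue was measured as viability by CellTiterGlo luminescence after 10 minutes at ambient.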
TDP-43 yeast inh – TDP-43 toxicity inhibition in yeast; TDP-43 expressing yeast growth rescue, BacTiter-Glo, 24 h; Potency, µM (series often up to 46.1 µM), for the others: top-dose growth rescue (activation), actives largely listed as activators; hit rate 1.8% among 410,000; AID 652104; note: % of control where 0% means no effect; nearly all actives have a fitted effect of over 50% in size
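Readout is BacTiter-Glo luminescence of cell growth, so inhibitors register as activators. TDP-43-expressing yeast at OD600=0.02 in galactose medium, after raffinose pregrowth to mid-log, were incubated with compound for 24 hr at 30 deg C.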
aSyn rescue – inhibitors of alpha-synuclein toxicity in yeast; Potency, µM (top dose mostly 46.1 µM), for inactives: at the highest dose growth rescue (activation), actives largely listed as activators; hit rate 0.14% among 370,000; Yeast expressing alpha-synuclein, growth rescue, BacTiter-Glo, 24 h; note: % of control where 0% means no effect; nearly all actives have a fitted effect of over 65% in size
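Screening used galactose-induced yeast with toxic alpha-synuclein levels, exposed to compound for 24 hr at 30 deg C. Cell growth, read with BacTiter-Glo luminescence, gave the measured signal.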
GRP78 ERSR act – inducers of ER stress response in human glioma cells; Potency, µM, for the others: at the highest dose activation, most hits filed as activators; U87-MG GRP78 promoter luciferase reporter, 16 h; hit rate 0.02% among 420,000; note: series mostly up to about 76 µM; % of control where 0% means no effect; nearly all actives have a fitted effect of over 35% in size
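Stably transfected U87-MG human glioma cells carrying a GRP78-based luminescent sensor were seeded at 1000 cells/well, pin-dosed with compounds and incubated 16 h. Luciferase reagent was then added, and end-point luminescence was read after 10 min at room temperature.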
Abeta yeast res – compounds reversing amyloid beta toxicity in yeast; Potency, µM (titrated, usually from 46.1 µM), most hits filed as activators; AID 1347071; hit rate 0.063% among 410,000; yeast expressing A-beta42, growth rescue, OD600, 48 h; response scale: 0% DMSO, 100% iron-clioquinol control; note: nearly all actives have a fitted effect of over 55% in size
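Yeast growth medium received pinned compounds, then yeast cells expressing toxic A-beta were added; plates incubated at 30 C for 48 hr. Growth read as absorbance at 600 nm, normalized to DMSO and equimolar FeCl3 plus clioquinol controls.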
A-T KAP1 phos – candidate therapy for ataxia-telangiectasia; F2112 A-T fibroblasts, KAP-1 phosphorylation AlphaLISA; neocarzinostatin DNA damage 30 min before lysis; Potency, µM (doses to about 57.5 µM), inactives show at the highest dose activation, usual class: activators; hit rate 0.19% among 320,000; AID 485349; note: % of control where 0% means no effect; nearly all actives have a fitted effect of over 45% in size
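ATM-like activity read as KAP-1 phosphorylation via AlphaLISA donor/acceptor antibody pairs after lysis and 6 hr at 25C. Cells were ATM-null patient fibroblasts (F2112, hTERT), dosed 60 min, then exposed to the DSB inducer NCS for 30 min.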
* = called active by the depositor; i = inactive; ? = inconclusive; . = not tested or not shown; [ ] = dose if it differs, or a comment. Calls come from the whole dose curve; as a rule, active = well fitted curve in the direction sought with a large enough effect; inconclusive = small, poorly fitted or top-dose-only effect, or another doubt; inactive = no such curve, though single readings can be large; an effect the other way counts as inactive or inconclusive. Potency is the fitted concentration of half-maximal effect.

SMILES	Mito fusion yeast	TDP-43 yeast inh	aSyn rescue	GRP78 ERSR act	Abeta yeast res	A-T KAP1 phos
COc1cc(C(O)c2nc(-c3ccccc3)cs2)ccc1F (configuration not stated)	.	0.0%	?	-0.9%	i	.
Cc1c(C(=O)N(C)C2CCOC2)cnn1-c1ncc2c(n1)-c1ccccc1CCC2 (configuration not stated)	.	.	.	2.7%	.	.
Cc1cccc(OCCSCc2nc3ccccc3[nH]2)c1	-10.5%	5.8%	-0.1%	-4.5%	i	-5.1%
CCOc1ccc(C(=O)NCC(=O)OCc2c(F)cccc2Cl)cc1	-3.8%	22.4µM*	1.3%	1.5%	i	1.7%
COC(=O)c1sc(S(=O)(=O)N2CCCCC2C)c(C(=O)OC)c1C (configuration not stated)	4.1%	6.3%	-0.2%[1.84 µM]	-2.1%	i	9.7%
CC(C)c1ccc(C2=CC(c3cccc(Cl)c3)n3c(nc4ccccc43)N2)cc1 (configuration not stated)	.	17.8µM*	.	-7.6%	i	.
CCOc1ccc(C(=O)Nc2ccccc2CC)cc1[N+](=O)[O-]	21.8%	28.2µM*	-1.7%	-6.3%	?	-9.1%
CCC1CN(Cc2c(C)nc3sccn23)Cc2cc(OC)ccc2O1 (configuration not stated)	.	.	.	-4.1%	.	.
Cc1ccc(C(=O)N2CCc3cc(CNS(=O)(=O)c4cccs4)ccc32)cc1	.	6.7%	.	-0.4%	i	.
Cc1ccc(-c2noc(/C=C/c3ccccc3)n2)cc1	0.5%	-16.1%	-14.1%	6.4%	i	8.6%
CCCNc1c(NS(=O)(=O)c2ccc(Br)cc2)c(=O)oc2ccccc12	8.91µM*	7.4%	2.1%	-3.8%	i	0.6%
O=C(NNc1ccccc1)c1ccc(Cl)c(Cl)c1	.	12.6µM*	?	0.9%	i	.
CN(C(=O)COc1ccc(Cl)cc1Br)C1CCCCC1	6.1%	17.8µM*	0.2%	0.9%	i	12.5%
COc1cc(-c2nc(-c3ccccc3)c(-c3ccc(F)cc3)[nH]2)cc2c1OCO2	-8.3%	0.0%	2.2%	-5.6%	i	-0.4%
COc1cc(C#Cc2c(-c3cncn3C)n(C)c3ccc(-c4cc(OC)c(OC)c(OC)c4)cc23)cc(OC)c1	.	?	-28.5%	-6.7%	i	9.9%
Cc1c(C(=O)NCCO)sc2nc3n(c(=O)c12)CCC3	-0.2%	-21.9%	-6.0%	0.2%	i	5.6%
Cc1ccc(S(=O)(=O)Nc2cccc3cccnc23)c([N+](=O)[O-])c1	15.9%	7.94µM*	17.8µM*	?	i	2.8%
CCOC(=O)CCCc1ccc(/C(C)=N/NC(=S)NC)cc1	0.2%	26.6%	6.1%	-4.9%	?	-1.1%
COc1cccc(Nc2nnc(SCC3CCCCO3)s2)c1 (configuration not stated)	1.1%	10µM*	-0.1%	4.8%	i	3.6%
Cn1c(-c2ccccc2)cc2c3no[n+]([O-])c3ccc21	-12.5%	3.55µM*	10.7%	10.7%	i	-11.1%
COc1ccc(OC)c(-c2ccnc(-n3ncc(C(=O)NC(C)(C)CO)c3C3CC3)n2)c1	.	.	.	1.1%	.	.
O=C(OC1CCOC1=O)c1cc(-c2ccc(Br)cc2)nc2ccccc12 (configuration not stated)	9.3%	21.0%	-2.1%	-1.1%	i	13.5%
Cc1cnc(SCc2ccccn2)nc1C1CCCN(C(=O)c2ccc3c(c2)OCO3)C1 (configuration not stated)	.	.	.	0.5%	.	.
COc1ccc(/C=C/C(=O)NC(=S)NNC(=O)c2ccco2)cc1OC	-8.1%	13.2%	5.3%	-0.3%	i	5.6%
CC(C)Oc1ccc(F)cc1-c1cc(C(=O)N2CCc3ccccc3C2)[nH]n1	.	28.2µM*	8.2%	0.8%	i	.
CC(=O)c1ccccc1OC(=O)c1ccc(-c2ccccc2)cc1	.	25.1µM*	-15.8%	2.9%	i	.
CC(=O)CSc1ncnc2sc3c(c12)CCCC3	-3.5%	?	23.1%	0.9%	i	6.9%
CCc1ccccc1NC(=O)C(NS(=O)(=O)c1ccc2c(c1)CCC(=O)N2)c1ccccc1 (configuration not stated)	.	1.1%	.	-1.6%	i	.
